Assay outcomes from PubChem.
In the library only some 20% were active in any assay of this set; here they are far more common.
Shiga toxin inh = A qHTS for Small Molecule Inhibitors of Shiga Toxin | Vero cells, Shiga toxin protein synthesis inhibition reporter | hit rate 9.2% among 290,000 | inhibition, % at 38.7 µM; in the data active = inhibition mostly above about 28%, no sharp cut-off; inactive = mostly below about 43%; note: 0% is about no effect
Pf growth 96h = Primary qHTS for delayed death inhibitors of the malarial parasite plastid, 96 hour incubation | Potency, µM (series often up to 28.7 µM), inactives show at the top dose activity change, negative = inhibition, most hits filed as inhibitors | hit rate 6.9% among 320,000 | AID 504834, 2011 | P. falciparum luciferase reporter growth, 96 h; note: potency is the fitted concentration of half-maximal effect; % is set by controls: 0 for no effect and ±100 for the full control effect
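Two parasite generations (96 h, 37 C, 5% CO2) of compound exposure in infected erythrocytes (0.05% parasitemia, 2% hematocrit). Luciferase-reporter P. falciparum; decreased luminescence indicates inhibited growth, aimed at apicoplast-acting delayed death.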
Cycloheximide cs = Cycloheximide Counterscreen for Small Molecule Inhibitors of Shiga Toxin. cell reporter, cycloheximide protein synthesis inhibition counterscreen. max response, %. hit rate 12% among 300,000. AID 2314, 2010; in the data active = max response mostly above about 13%, no sharp cut-off; inactive = mostly below about 14%; note: read at 38.3 µM for the half of the compounds with a filed dose; 0% is about no effect
Pf growth 48h = Primary qHTS for delayed death inhibitors of the malarial parasite plastid, 48 hour incubation; P. falciparum luciferase growth in erythrocytes, 48 h; Potency, µM (series often up to 28.7 µM), inactives show top-dose activity change, negative = inhibition, hits mostly inhibitors; hit rate 5.9% among 310,000; AID 504832, 2011; note: potency is the fitted concentration of half-maximal effect; % is set by controls: 0 for no effect and ±100 for the full control effect
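Luminescence readout; reporter = integrated firefly luciferase in P. falciparum. RBC culture at 2% hematocrit, 0.1% parasitemia final, 37 C/5% CO2; decreased signal taken as growth inhibition.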
HCMV antiviral = qHTS Assay for inhibitors of the human cytomegalovirus (HCMV); AID 1259415, 2018; activity change, negative = inhibition, % at 57.5 µM; HFF cells, HCMV-luciferase reporter, 72 h; hits give low values; hit rate 4.5% among 410,000; in the data active = activity change below about -60%; inconclusive = no clear call, values can overlap the other calls; inactive = above about -39%; note: % is set by controls: 0 for no effect and ±100 for the full control effect
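HFF cells seeded 16 h at 37C, treated with compounds, infected with luciferase-reporter HCMV at MOI 1 PFU/cell; luciferase read at 72 h post infection, normalized to buffer-only and Salinomycin controls.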
Numbers without * were called inactive; [ ] = dose if it differs, or a comment. Unless noted, calls come from the whole dose curve; as a rule, active = well fitted inhibition curve with a large enough effect; inconclusive = small, poorly fitted or top-dose-only effect, or another doubt; inactive = no such curve, though single readings can be large or run the other way.

CC(=O)Nc1cncc(-c2ccccc2N(C)C)n1 was read as HCMV antiviral 1.6.
`CN[C@H]1CCc2cc(OC)c(OC)c(OC)c2-c2ccc(OC)c(=O)cc21` gave HCMV antiviral -95.0*.
For O=C(NC(=S)NNC(=O)c1ccccc1O)c1cccs1 the results were Shiga toxin inh 21.9, Pf growth 96h 1.2%, Cycloheximide cs 9.8, Pf growth 48h inconclusive and HCMV antiviral inconclusive.
CCOC(=O)c1cccc(NC(=O)[C@@H](c2ccccc2)N2Cc3ccccc3C2=O)c1 was read as HCMV antiviral -0.8.
For COc1ccc(/C=C(/C#N)C(=O)Nc2ccccc2C)cc1C(=O)O the results were Shiga toxin inh -3.7, Pf growth 96h inconclusive, Cycloheximide cs -0.4, Pf growth 48h 15.4% and HCMV antiviral -14.6.
For CCOc1ccc(N(CC(=O)NCc2ccccc2C)S(C)(=O)=O)cc1 the results were Shiga toxin inh 68.3*, Pf growth 96h 266.1%, Cycloheximide cs 41.7*, Pf growth 48h 32.5% and HCMV antiviral 139.3.
CC(=O)c1cccc(S(=O)(=O)N2CCN(CCOc3ccccc3)CC2)c1 was read as Pf growth 96h -22.3%, Pf growth 48h -11.7% and HCMV antiviral -61.3*.
`c1ccc(-c2csc(-c3ccc(-c4csnn4)cc3)n2)cc1` gave Shiga toxin inh 16.9, Pf growth 96h 159.7%, Cycloheximide cs 6.6, Pf growth 48h 131.6% and HCMV antiviral 3.0.
Screening C(=NNc1nnn(Cc2ccccc2)n1)c1ccccc1 returned HCMV antiviral 30.6.
For O=C(Nc1nc2ccc(S(=O)(=O)N3CCCC3)cc2s1)C1CCCCC1 the results were Shiga toxin inh 0.5, Pf growth 96h 0.9%, Cycloheximide cs -3.8, Pf growth 48h inconclusive and HCMV antiviral -61.9*.
CCOc1ccc(N2C(=O)CSC23CCCCC3)cc1 was read as Shiga toxin inh -4.9, Pf growth 96h inconclusive, Cycloheximide cs -3.1, Pf growth 48h -26.1% and HCMV antiviral -19.7.
For CN1OC(COC(=O)c2ccc(Cl)cc2Cl)CC1c1ccccc1 (stereo not drawn) the results were Shiga toxin inh -8.8, Pf growth 96h 51.2%, Cycloheximide cs 7.1, Pf growth 48h 43.4% and HCMV antiviral 36.9.
For O=C(O)c1ccc(S(=O)(=O)N2CCC(c3nc(-c4ccccc4Cl)no3)CC2)cc1 the results were Shiga toxin inh 19.0, Pf growth 96h 9.28µM*, Cycloheximide cs -3.7, Pf growth 48h -24.0% and HCMV antiviral 27.9.
Screening COc1cc(OC)c(NC(=O)c2cn(C)c(=O)c3cc(OC)c(OC)cc23)cc1Cl returned HCMV antiviral 5.4.
N#C/C(=C\N1CCOCC1)C(N)=O was read as Shiga toxin inh 0.5, Pf growth 96h 0.0%, Cycloheximide cs 8.3, Pf growth 48h 7.8% and HCMV antiviral 1.6.
`COc1ccc(NC(=O)C2CCN(S(=O)(=O)c3ccc(C)cc3)CC2)cc1OC` gave Shiga toxin inh -3.6, Pf growth 96h 5.22µM*, Cycloheximide cs -3.4, Pf growth 48h -10.9% and HCMV antiviral -16.7.
CCCNC(=O)C(Cc1ccccc1)NC(=O)c1ccccn1 (stereo not drawn) was read as Pf growth 96h 9.3%, Pf growth 48h 34.9% and HCMV antiviral -7.9.
`COc1ccc(NC(=O)CSc2nc(-c3ccc(OC)cc3)[nH]c2-c2ccc(OC)cc2)cc1` gave HCMV antiviral -15.0.
`O=C(c1cccc([N+](=O)[O-])c1)N1CCN(c2ccc(Nc3ccccc3)nn2)CC1` gave HCMV antiviral 13.6.
COc1cccc(NC(=O)Nc2nc(-c3ccc(OC)c(OC)c3)cs2)c1 was read as Shiga toxin inh 66.6*, Pf growth 96h 11.7µM*, Cycloheximide cs 21.8*, Pf growth 48h inconclusive and HCMV antiviral -99.4*.
`Cc1c(NC(=O)c2ccc(-c3ccc([N+](=O)[O-])cc3Cl)o2)c(=O)n(-c2ccccc2)n1C` gave Shiga toxin inh -25.0, Pf growth 96h 9.28µM*, Cycloheximide cs -3.2, Pf growth 48h 20.1% and HCMV antiviral inconclusive.
